Reference: PubChem BioAssay (NCATS)
Results filed as inconclusive are left out. Entries that show only a call come without a potency. Active and inactive are the calls of the source. Calls follow the shape of the dose curve; as a rule, active = well fitted inhibition curve with a large enough effect; inconclusive = small, poorly fitted or top-dose-only effect; inactive = no such curve, though single readings can be large or run the other way.

assay: BET inhibitor-based combinations targeting novel dependencies in MECOM-rearranged (r) AML: UCSD-AML1 cell line (AID 2202235); details: UCSD-AML1 AML cells viability, CellTiter-Glo, 48 h; series mostly up to 46 µM; also: nearly all actives have a fitted effect of over 40% in size
Text: Ecotropic viral insertion site 1 (EVI1) is located on chromosome 3q26.2 as part of the MECOM (MDS and EVI1 complex) locus. Under normal hematopoiesis, EVI1 is a regulator of hematopoietic stem cell maintenance and self-renewal and EVI1 levels decrease as the cells differentiate. In approximately 5-10% of de novo acute myeloid leukemia (AML) EVI1 is aberrantly expressed, including Chromosomal inv(3)(q21;q26.2) or t(3;3)(q21;q26.2) alterations (MECOM-r) that account for about 50% of AML with EVI1 overexpression 31. AMLs with high levels of EVI1 have a poor prognosis and an overall survival time averaging between 10-14 months. EVI1 overexpression confers resistance in leukemia cells, highlighting the need to develop new targeted therapies for EVI1 overexpressing AMLs. Here, we performed an unbiased chemical drug screening by evaluating the single agent activity of a collection of 2,480 oncology-focused, approved and investigational drugs (NCATS Mechanism Interrogation Plates, MIPE v5.0) against a panel of seven AML cell lines. These included four MECOM-r cell-lines (AML-191, AML-194, UCSD-AML1 and HNT-34) and three non-MECOM-r AMLs (MV4-11, OCI-AML3 and SET-2). Exploiting the mechanistic redundancy built in the library, we identified target-level sensitivities in MECOM-r AML cells and relative activity as compared to other AML subtypes.
A collection of 2480 mechanistically annotated dugs (MIPE v5.0) was used to screen four 3q26.2 rearranged AML cell lines and three non-3q26.2 rearranged AML cell lines. This library purposely exploits redundancy by including multiple inhibitors of key onco-targets, while simultaneously encompassing mechanistic diversity, targeting more than 800 distinct mechanisms of action. Briefly, cells were seeded in 5 uL of growth media using a Multidrop Combi dispenser into 1536 well white polystyrene tissue culture treated plates (Corning) at a density of 500cells/well. For each cell-line, for each of the 2480 drugs in MIPE v5.0 library, an 11-point dose curve was generated via a 1536 pin-tool. Plates were incubated for 48 hr at standard incubator conditions, covered by a stainless steel gasketed lid to prevent evaporation. Cell viability was determined by luminescence based, Cell Titer Glo assay (Promega). In detail, 3 uL of Cell Titer Glo were added to each well and plates were incubated at room temperature for 15 min with a stainless-steel lid in place. Luminescence readings were taken using a Viewlux (PerkinElmer) with a 2 s exposure time per plate. Compound dose-response curves were normalized to DMSO and empty well controls on each plate. Quantitative drug activity data from dose-response curves was determined utilizing area Under the Curve (AUC) and Z-transformed AUC (Z-AUC, a mean-centering transformation applied to each individual cell-line screened).
Potency is read from the fitted curve at half-maximal effect.

SMILES | Potency
CN[C@@H](C)C(=O)N[C@@H]1C(=O)N(Cc2c(C)ccc3ccccc23)c2ccc(C#N)cc2N(C(C)=O)[C@H]1C | inactive
Cc1c(F)ccc(C(=O)Nc2cc([N+](=O)[O-])ccc2N2CCN(C)CC2)c1Cl | inactive
C[C@@H]1CCN(C(=O)CC#N)C[C@@H]1N(C)c1ncnc2[nH]ccc12 | 0.059 µM (active)
CCS(=O)(=O)N1CCC(C(C)n2c(C)c(C(=O)NCc3c(OC)cc(C)[nH]c3=O)c3ccccc32)CC1 (stereo not given) | inactive
O=C(/C=C/c1ccc(CN(CCO)CCc2c[nH]c3ccccc23)cc1)NO | 0.132 µM (active)
O=C(O)CCNc1cc(N2CCc3ccccc3CC2)nc(-c2cccnc2)n1 | inactive
CC1Oc2cc(cnc2N)-c2c(nn(C)c2C#N)CN(C)C(=O)c2ccc(F)cc21 (stereo not given) | 20.9 µM (active)
COc1cc2c3c(n(CCCN4CCOCC4)c(=O)c2cc1OC)-c1cc2c(cc1C3=O)OCO2 | 0.0934 µM (active)
O=C1CC[C@H](N2Cc3c(OCc4ccc(CN5CCOCC5)cc4)cccc3C2=O)C(=O)N1 | inactive
C/C(=N\NC(=S)N1CCC1)c1ccccn1 | 0.0417 µM (active)
COc1cc([C@@H]2c3cc4c(cc3[C@@H](O[C@@H]3O[C@@H]5CO[C@@H](c6cccs6)O[C@H]5[C@H](O)[C@H]3O)[C@H]3COC(=O)[C@H]23)OCO4)cc(OC)c1O | 0.132 µM (active)
COc1ccc2c(c1)C(c1ccc(F)cc1)=C(CN1CCCC1)CO2 | inactive
C=C1CC[C@@H]2[C@](C)(CO)[C@H](O)CC[C@@]2(C)[C@@H]1C/C=C1/C(=O)OC[C@H]1O | 10.5 µM (active)
CC(=O)O/N=C1\C(=O)N(Cc2cc(Cl)ccc2Cl)c2ccc(Cl)cc21 | 8.33 µM (active)
COc1cc(C(=O)O)ccc1NC(=O)[C@@H]1N[C@@H](CC(C)(C)C)[C@](C#N)(c2ccc(Cl)cc2F)[C@H]1c1cccc(Cl)c1F | 0.468 µM (active)
CC1(N)CCN(c2cnc(-c3cccc(Cl)c3Cl)c(N)n2)CC1 | inactive
COc1cc(OC)c(NC(=O)Nc2cc(C)on2)cc1Cl | inactive
Nc1nc2c(c(=O)[nH]1)N1CN(c3ccc(C(=O)N[C@@H](CCC(=O)O)C(=O)O)cc3)CC1CN2 (stereo not given in full) | 0.934 µM (active)
C[C@@H]1CC(=O)Nc2cccc(-c3cnn(C(C)(C)C)c3)c2N1 | 14.8 µM (active)
Nc1n[n+]([O-])c2ccccc2[n+]1[O-] | inactive

SMILES | Potency
CC1=NN(c2ccc(C(=O)O)cc2)C(=O)/C1=C/c1ccc(-c2cc(C)c(C)cc2[N+](=O)[O-])o1 | inactive
C=CC(=O)Nc1cccc(C)c1Nc1ncc2cc(-c3c(Cl)c(OC)cc(OC)c3Cl)ccc2n1 | 5.25 µM (active)
Cc1c(Cl)cccc1S(=O)(=O)Nc1nc(CCN2CCOCC2=O)cs1 | inactive
Cc1ccc(C(=O)OCc2ccc([C@@H](CN)C(=O)Nc3ccc4cnccc4c3)cc2)c(C)c1 | 14.4 µM (active)
C=CC(=O)N1CCC(CNc2ncnc(N)c2-c2ccc(Oc3ccccc3)cc2)CC1 | inactive
O=C(NO)c1ccc(C2=Nc3ccccc3Oc3ccccc32)cc1 | 4.17 µM (active)
Cc1noc(-c2ccc(-c3ccc(C4(C(=O)O)CC4)cc3)cc2)c1NC(=O)O[C@H](C)c1ccccc1 | inactive
C=C1[C@H](OC(=O)/C=C(\C)CC)C[C@@H](C(C)C)[C@@H]2[C@H]([C@@H](C)OC(C)=O)C(=O)C[C@@H]12 | inactive
COc1ccc(S(=O)(=O)N2CCc3cccc(-c4ccncc4)c32)cc1 | 1.18 µM (active)
C=C1C(=O)OC2/C=C(/C)CC/C=C(/C)CCC12 (stereo not given) | 26.3 µM (active)
Nc1ncccc1-c1nc2ccc(-c3ccccc3)nc2n1-c1ccc(C2(N)CCC2)cc1 | 16.6 µM (active)
Cc1ccc(-c2ncn(-c3ccc(Nc4nccc(-c5cccc(N6CCOCC6)c5)n4)cc3)n2)cn1 | 2.35 µM (active)
CC(C)NC(=O)COc1cccc(-c2nc(Nc3ccc4[nH]ncc4c3)c3ccccc3n2)c1 | inactive
CC(C)(O)CS(=O)(=O)Nc1ccc2c(c1)CCN(C(=O)COc1cccnc1)C2 | 0.332 µM (active)
CC(C)(CO)n1cc(C(=O)c2cncc(NC(=O)Cc3ccc(Cl)cn3)c2)c2cnc(N)nc21 | inactive
CN(C(=O)c1c(O)c2ccccc2n(C)c1=O)c1ccccc1 | inactive
COCCNCc1ccc(-c2cc3nccc(Oc4ccc(NC(=S)NC(=O)Cc5ccc(F)cc5)cc4F)c3s2)nc1 | 2.95 µM (active)
Cc1ccc2cc(-c3c(C)ccc(C(=O)c4c(-c5ccccc5)n(C)n(-c5ccccc5)c4=O)c3N)ccc2n1 | inactive
N=C1S/C(=C\c2ccc(-c3ccc4c(c3)C(=O)NC4=O)o2)C(=O)N1c1ccc(Br)cc1 | inactive
C=CC(=O)N1CCC(C2CCNc3c(C(N)=O)c(-c4ccc(Oc5ccccc5)cc4)nn32)CC1 (stereo not given) | inactive
